Here are results for seven compounds from PubChem BioAssay (Tox21).

Several values for one entry are separate records, joined by “and”; a condition that tells them apart may be missing. Equal values may be shown once. Results filed as inconclusive are left out. A structure can be active in one record and inactive in another. Activity calls are given as the source filed them. Unless noted, calls follow the shape of the dose curve; as a rule, active = well fitted curve in the direction sought with a large enough effect in the repeat runs; inconclusive = weak or mixed curves; inactive = no such curve, though single readings can be large; an effect the other way counts as inactive or inconclusive.

Experiment [1] in a line: qHTS assay to test for compound auto fluorescence at 535 nm (green) in HEK293 cells (AID 720680). In general terms: Quantitative high-throughput screening tests each substance at several concentrations.
Experiment [2] can be described thus: qHTS assay to test for compound auto fluorescence at 460 nm (blue) in HEK293 cell free culture (AID 720681). In outline: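 Compounds were added to cell-free DMEM with 10% FBS and fluorescence read directly. The blue channel used 405 nm excitation and 460 nm emission, with triamterene as the reference fluorophore.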
Experiment [3] can be described thus: qHTS assay to test for compound auto fluorescence at 535 nm (green) in HEK293 cell free culture (AID 720682). The essentials: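 Measurement is a direct plate read of green fluorescence (485 nm in, 535 nm out) after compound addition to serum-supplemented DMEM lacking cells, with fluorescein used to express intensities.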
The nature of experiment [4]: qHTS assay to test for compound auto fluorescence at 590 nm (red) in HEK293 cell free culture (AID 720683). In outline: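 Cell-free wells of DMEM with 10% FBS received compound, and intrinsic fluorescence was read at excitation/emission 540/590 nm. Values expressed as equivalence to Rose Bengal sodium.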
A short description of experiment [5]: qHTS assay to test for compound auto fluorescence at 590 nm (red) in HepG2 cell free culture (AID 720684). The essentials: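 Rose Bengal sodium served as the reference for red signal. Test compounds were dispensed into serum-containing MEM (10% FBS) without cells, and plates were read at 540/590 nm.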
Experiment [6] is described as follows: qHTS assay to test for compound auto fluorescence at 460 nm (blue) in HepG2 cell free culture (AID 720685). The essentials: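 Cell-free plates of MEM plus 10% FBS received 23 nL compound or DMSO vehicle; blue-channel (405/460 nm) intensity scored against triamterene as reference fluorophore.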
Experiment [7] in a line: qHTS assay to test for compound auto fluorescence at 535 nm (green) in HepG2 cell free culture (AID 720686).
Experiment [8] can be described thus: qHTS assay to test for compound auto fluorescence at 460 nm (blue) in HepG2 cells (AID 720687). The essentials: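 HepG2 cells in MEM with 10% FBS, attached overnight at 37 C, were exposed to compound or DMSO for 1 hr at 37 C, 5% CO2. Blue fluorescence was read at 405/460 nm, with triamterene as reference fluorophore.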
Experiment [9] deals with Glucocorticoid receptor (Homo sapiens) (UniProt P04150). Briefly: qHTS assay to identify small molecule agonists of the glucocorticoid receptor (GR) signaling pathway (AID 720691; active = well fitted activation curve with a large enough effect in the signal ratio in the repeat runs, not every such curve was filed as active; the % refers to the signal ratio). The essentials: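 A HeLa cervical cancer line expressing GR and a glucocorticoid response element-driven beta-lactamase gene is treated with compounds for 18 h; LiveBLAzer B/G FRET substrate is then applied and fluorescence read.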
Glucocorticoid receptor (Homo sapiens), sequence (P04150 whole entry, looked up): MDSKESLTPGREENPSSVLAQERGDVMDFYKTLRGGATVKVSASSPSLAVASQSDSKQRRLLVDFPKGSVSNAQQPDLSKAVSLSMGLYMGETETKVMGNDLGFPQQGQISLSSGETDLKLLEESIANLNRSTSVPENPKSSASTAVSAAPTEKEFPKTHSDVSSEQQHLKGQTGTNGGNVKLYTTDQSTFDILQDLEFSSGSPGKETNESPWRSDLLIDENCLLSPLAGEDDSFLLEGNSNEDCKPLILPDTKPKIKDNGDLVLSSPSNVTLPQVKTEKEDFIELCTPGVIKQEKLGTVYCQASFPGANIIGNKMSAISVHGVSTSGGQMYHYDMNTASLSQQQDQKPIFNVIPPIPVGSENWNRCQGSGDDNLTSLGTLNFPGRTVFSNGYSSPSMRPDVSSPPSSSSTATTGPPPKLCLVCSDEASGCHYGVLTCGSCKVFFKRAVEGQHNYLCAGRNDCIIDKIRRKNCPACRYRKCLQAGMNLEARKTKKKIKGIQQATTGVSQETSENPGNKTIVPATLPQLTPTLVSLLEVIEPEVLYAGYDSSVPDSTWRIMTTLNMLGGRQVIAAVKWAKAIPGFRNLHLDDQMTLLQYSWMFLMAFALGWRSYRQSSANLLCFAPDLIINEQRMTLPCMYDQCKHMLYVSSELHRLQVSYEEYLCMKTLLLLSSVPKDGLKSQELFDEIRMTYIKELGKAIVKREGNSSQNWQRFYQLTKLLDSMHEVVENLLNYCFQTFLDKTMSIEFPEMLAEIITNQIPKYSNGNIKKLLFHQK

Experiment [10] has the same target. Briefly: qHTS assay to identify small molecule antagonists of the glucocorticoid receptor (GR) signaling pathway (AID 720692; active = well fitted inhibition curve with a large enough effect in the signal ratio in the repeat runs, not every such curve was filed as active; the % refers to the signal ratio). The essentials:
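GRE-bla HeLa line, dex-stimulated (5 nM final). Compound exposure 18 h, 37 C. Beta-lactamase FRET read after 2 h RT substrate.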

Experiment [11] can be described thus: qHTS assay to identify small molecule antagonists of the glucocorticoid receptor (GR) signaling pathway - cell viability counter screen (AID 720693). Also: nearly all actives have a fitted effect of over 55% in size.
A short description of experiment [12]: qHTS assay for identifying genotoxic compounds that show differential cytotoxicity against isogenic chicken DT40 cell lines with known DNA damage response pathways - wild type cell line (AID 743012). Also: nearly all actives have a fitted effect of over 60% in size. Also: potency is read from the fitted curve at half-maximal effect. In outline:
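300 wt DT40 cells/well; cpd (DMSO) pintool-transferred after ~0.5 h at 37 C/5% CO2; 40 h incubation; CellTiter-Glo added, 30 min RT; luminescence read.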

Experiment [13] in a line: qHTS assay for identifying genotoxic compounds that show differential cytotoxicity against isogenic chicken DT40 cell lines with known DNA damage response pathways - Rev3 mutant cell line (AID 743014). Also: nearly all actives have a fitted effect of over 55% in size. Also: potency is read from the fitted curve at half-maximal effect.
Experiment [14] is described as follows: qHTS assay for identifying genotoxic compounds that show differential cytotoxicity against isogenic chicken DT40 cell lines with known DNA damage response pathways - Rad54/Ku70 mutant cell line (AID 743015). Also: nearly all actives have a fitted effect of over 60% in size. Also: potency is read from the fitted curve at half-maximal effect.
The nature of experiment [15]: qHTS assay to identify small molecule antagonists of the androgen receptor (AR) signaling pathway - cell viability counter screen (AID 743033; also: nearly all actives have a fitted effect of over 45% in size).
Experiment [16] can be described thus: qHTS assay to identify small molecule antagonists of the thyroid receptor (TR) signaling pathway - cell viability counter screen (AID 743064). Also: nearly all actives have a fitted effect of over 50% in size. In outline: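 Compounds were tested on GH3.TRE-Luc cells in the presence of T3 at 1 nM final. Following 23.5 h at 37 °C, cell viability was quantified by CellTiter-Fluor.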
Experiment [17] is described as follows: qHTS assay to identify small molecule antagonists of the androgen receptor (AR) signaling pathway using the MDA cell line - cell viability counter screen (AID 743041; also: nearly all actives have a fitted effect of over 45% in size). In outline:
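Cytotoxicity counter screen: MDA-kb2 AR-luc cells, compound + R1881, 16 h, 37C, 0% CO2; CellTiter-Fluor added at 15.5 h, fluorescence read after 30 min.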

In the case of `CCCOC(=O)c1cc(O)c(O)c(O)c1`, the Potency entry in experiment [1], in [2], in experiment [3], in [6], in experiment [7] and in experiment [8] was “inactive” throughout. Further, the Potency entry in experiment [9], in experiment [10], in experiment [11] and in [15] was “inactive” in each case. Moreover, the call in [4] and in experiment [5] was inactive. Also, the Potency in experiment [12] was 13.3 µM (active) and 43.1 µM (active) and 43.3 µM (active); in experiment [13], 15 µM (active) and 27.2 µM (active) and 30.6 µM (active); in experiment [14], 13.3 µM (active) and 27.2 µM (active) and 27.3 µM (active).
Consider `COC(=O)/C=C/c1ccccc1`, for which the Potency entry in [1], in experiment [2], in experiment [3], in [6], in experiment [7] and in experiment [8] was “inactive” throughout. Besides, the Potency result in experiment [9], in experiment [10], in experiment [11], in experiment [12], in [15] and in experiment [16] was “inactive” in each case. Moreover, the call in experiment [4] and in experiment [5] was inactive.
In the case of `CO[Si](OC)(OC)c1ccccc1`, the Potency entry in [1], in [2], in [3], in [6], in experiment [7] and in [8] was “inactive” each time. Also, the Potency result in [9], in experiment [10], in experiment [11], in [12], in experiment [14] and in experiment [15] was “inactive” in each case. In addition, the Potency entry in experiment [16] was “inactive”. The result in experiment [4] and in experiment [5] was inactive.
`CCCCC(CC)COC(=O)CC(C(=O)OCC(CC)CCCC)S(=O)(=O)O` (configuration not stated): the Potency result in [1], in [2], in [3], in experiment [6], in [7] and in experiment [8] was “inactive” each time. Moreover, the Potency entry in experiment [9], in [11], in [12], in [13] and in [15] was “inactive” throughout. The result in [4] and in experiment [5] was inactive. In experiment [14], the Potency entry was “inactive and 43.3 µM (active)”.
As for `NCCO`, the Potency result in experiment [1], in [2], in experiment [3], in experiment [6], in experiment [7] and in experiment [8] was “inactive” in each case. Also, the Potency entry in experiment [9], in experiment [11], in experiment [12], in experiment [14], in [15] and in [16] was “inactive” each time. For the same compound, the outcome in experiment [4] and in experiment [5] was inactive. For the same compound, the Potency result in experiment [13] was “inactive and 68.6 µM (active)”.
`O=C(O)c1cccc(C(=O)O)c1`: the Potency entry in [1], in experiment [2], in experiment [3], in experiment [6], in experiment [7] and in experiment [8] was “inactive” each time. Also, the Potency result in experiment [9], in experiment [10], in experiment [11], in [15] and in experiment [16] was “inactive” throughout. The call in [4] and in [5] was inactive.
Regarding `O=C(OCc1ccccc1)c1ccc(O)cc1`, the Potency result in [1], in experiment [2], in experiment [3], in experiment [6], in experiment [7] and in [8] was “inactive” throughout. Besides, the Potency entry in experiment [9], in experiment [10], in experiment [11], in experiment [12], in [15] and in experiment [17] was “inactive” each time. Besides, the Potency entry in experiment [16] was “inactive”. Moreover, the compound was classed as inactive in [4] and in experiment [5]. For the same compound, the Potency in experiment [14] was 61.1 µM (active).
